Measured values as given in the supplement of paper PMC10681739.

These sequences were tested against T1, ETS1 (UniProt P14921) (assay: ETS1 binding intensity (PBM fluorescence), ETS1 alone (arbitrary fluorescence units); higher = stronger binding). Settings: ETS1 concentration 1 nM; RUNX1 concentration 0 nM.
T1 sequence: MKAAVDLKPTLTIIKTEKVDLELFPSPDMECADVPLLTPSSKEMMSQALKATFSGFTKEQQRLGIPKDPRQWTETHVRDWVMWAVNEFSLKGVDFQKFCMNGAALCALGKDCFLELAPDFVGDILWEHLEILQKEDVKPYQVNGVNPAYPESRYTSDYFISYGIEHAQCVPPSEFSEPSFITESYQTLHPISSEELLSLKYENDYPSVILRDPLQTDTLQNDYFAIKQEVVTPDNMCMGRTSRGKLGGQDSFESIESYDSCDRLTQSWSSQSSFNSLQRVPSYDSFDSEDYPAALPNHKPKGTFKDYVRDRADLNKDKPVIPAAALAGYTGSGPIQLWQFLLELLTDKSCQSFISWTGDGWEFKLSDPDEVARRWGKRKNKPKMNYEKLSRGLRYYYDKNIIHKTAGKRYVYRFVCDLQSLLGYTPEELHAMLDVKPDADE

Q: With GGCTTCCGCCGCCACCACTGCCCCTCAACCGCCACG as the sequence, how does the ETS1 binding intensity read?
A: The ETS1 binding intensity was 518.

Q: Which ETS1 binding intensity does the source give for GCACTCGGATGTTGGCCGTAGTTGTGGTTATAGTTG here?
A: The ETS1 binding intensity was 464.

Q: How did the ETS1 binding intensity turn out when GACCAATGTAAACAAGGATGTGGGTTCTCCGGGCAC was run?
A: The ETS1 binding intensity was 929.

Q: Which ETS1 binding intensity does the source give for ACAGATCCAAGGAAGCATATCCCGCAAGCAACTGTT here?
A: The ETS1 binding intensity was 460.

Q: How did the ETS1 binding intensity turn out when CACCTCACAGCCCGGATACAAACCGCCTACCCGCCC was run?
A: The ETS1 binding intensity was 780.

Q: With CATGACGAAGGGGAAGGATGTGGTTTGAGGGCAGCA as the sequence, how does the ETS1 binding intensity read?
A: The ETS1 binding intensity was 774.

Q: How did the ETS1 binding intensity turn out when GAGGGTTGCTGGGGGGAAGTGTGGTAAATCTTTTCC was run?
A: Its ETS1 binding intensity is 458.

Q: Which ETS1 binding intensity does the source give for CCCAGGCTTCCGGGTTGAATATGTGGGCTGAGGCGA here?
A: The ETS1 binding intensity was 455.

Q: For CGGGGCTTCCGGCGCGCTGCCTTGTGGGCACGGTAG, which ETS1 binding intensity is on record?
A: Its ETS1 binding intensity is 591.

Q: How did the ETS1 binding intensity turn out when AGTGGATAGCACTTCCTTCTCTTACCACAGTTCCTT was run?
A: Its ETS1 binding intensity is 365.

Q: For TACCCCGCCGGAAGCCCCCTGCTCTGTGGGAACCGG, which ETS1 binding intensity is on record?
A: The ETS1 binding intensity was 2480.

Q: With GCGATCGGAGCGGAAGTGGAGCTACCGCCACCGCCG as the sequence, how does the ETS1 binding intensity read?
A: The ETS1 binding intensity was 7540.

Q: Which ETS1 binding intensity does the source give for CTGCGCGGCCGGAAGTCGGCGGTTTCCCAGACGACG here?
A: Its ETS1 binding intensity is 20800.

Q: With GTCAGGGGAACAGGATGTGGGTGGGAGCCAGCCCCA as the sequence, how does the ETS1 binding intensity read?
A: Its ETS1 binding intensity is 4250.

Q: With GGCTGTGCTTCAGGATGTGGTAATGCTTGGGAGGCG as the sequence, how does the ETS1 binding intensity read?
A: The ETS1 binding intensity was 990.

Q: How did the ETS1 binding intensity turn out when CTCACAGCAGCCCCAGGAAACCACCTCTTCCTTCAG was run?
A: The ETS1 binding intensity was 847.

Q: With TGGAAGCGGCTTCCGGGGTGAATGCGGTTGGATCGT as the sequence, how does the ETS1 binding intensity read?
A: Its ETS1 binding intensity is 1150.

Q: CCCGCTACACAAGGCGGATGTGGTACCCTCACTTGT was tested. Which ETS1 binding intensity did it give?
A: The ETS1 binding intensity was 3810.
